Not all results are given here.
aSyn 5UTR act: Activators via SNCA 5'UTR binding, MLPCN | alpha-synuclein 5'UTR reporter, activators screen | activity score, % (tested at 7.5 µM), hits read low | 7.1% of 300,000 active | AID 1814; in the data active = activity score below about -60%
* marks the source's active call; other numbers are inactive results.

SMILES	aSyn 5UTR act
Cc1nn(-c2ccc(C(=O)O)cc2)c(N)c1-c1ccccc1	-179*
COc1ccc(-c2cn3ccc4ccccc4c3n2)cc1	-103*
CC1CCN(c2ccc(-c3cccc(NC(=O)C(F)(F)F)c3)nn2)CC1	103
CN1CCN(C(=S)c2ccc(-c3cccc([N+](=O)[O-])c3)o2)CC1	-171*
Cc1ccc(-n2nc(C)c(NC(=O)CCl)c2C)cc1C	-220*
O=C(O)c1cccc(COc2ccc3c(c2)CCC3)c1	81
CC1(C)Cc2c(sc(NC(=O)c3ccco3)c2C(=O)O)CO1	-81*
COc1ccc(/C=N/Nc2cc(C)nc3ccc(OC)cc23)c(OC)c1	117
CCOc1ccc(-c2cc(C(=O)N3CCCC3)c3ccccc3n2)cc1	-68*
CN(C)C(=O)c1cc(C(=O)c2ccc(F)cc2Cl)c[nH]1	-93*
COc1ccc(NC(=O)NC2CCCCCCC2)cc1	-139*
CC(=O)c1ccc(N/C=C\C(=O)c2ccc(C)cc2)cc1	-211*
Cc1ccc(CSC2=Nc3ccccc3C3=NC(CC(=O)NCc4ccco4)C(=O)N23)cc1 (stereo not drawn)	-73*
CCC(C)[C@H](NC(=O)N1CC(=O)Nc2ccccc21)C(=O)Nc1ccccc1C (stereo partly drawn)	-95*
Cc1ccc(/C(N)=N/OC(=O)CCc2ccccc2)cc1	-129*
Cn1c(SCc2ccc(Br)cc2)nnc1-c1ccccn1	-93*
c1ccc(-c2nnc(-c3ccncc3)o2)cc1	-89*
O=C(/C=C/c1ccc(OCc2ccccc2)c(OCc2ccccc2)c1)c1cccnc1	-62*
COc1ccc(N=Nc2[nH]c3ccc(C)cc3c2O)cc1	-125*
S=C(Nc1ccc(Nc2ccccc2)cc1)NN1CCOCC1	-99*
Nc1nccc(/C=C/c2ccc(Cl)cc2)n1	-112*
Cn1c(CNc2ccccc2O)nc2ccccc21	-154*
N#C/C(=C\C1CC=CCC1)c1nc2ccccc2[nH]1 (stereo not drawn)	-66*
CC(=O)c1ccc(-c2ccc(C(=O)N3CCCc4ccccc43)o2)cc1	-66*
Cn1cc(/C=C/c2cc[n+](C)cc2)c2cc(Cl)ccc21	64
SMILES	aSyn 5UTR act
Cc1ccccc1OCCCn1c(=O)sc2ccccc21	-130*
O=C(CSc1nnc(-c2ccc(C(F)(F)F)cn2)o1)Nc1ccccc1Cl	-98*
N/C(=N\OC(=O)c1ccc(Br)o1)c1cccnc1	-143*
Cc1cccc(-c2nc(C#N)c(N3CCCCC3)o2)c1	-187*
Cc1ccc(C(C)C)c(OCc2nc(-c3nonc3N)no2)c1	-92*
COc1cccc(C2C(C#N)=C(N)OC(C(C)(C)C)=C2C#N)c1 (stereo not drawn)	-115*
Cc1ccc(CNc2ccc3c(c2)ncn3C)cc1	-170*
O=C1CCCC/C1=C\Nc1ccc(Cl)cn1	-116*
O=[N+]([O-])c1cccc(-c2cnc3ccccc3n2)c1	-93*
CCOC(=O)c1c(C)[nH]c(C(=O)N/N=C\c2ccccc2Cl)c1C	-64*
NNc1nc2c(-c3ccc(F)cc3)nnn2c2ccccc12	-141*
Cc1ccc(Nc2ncccc2C(N)=O)cc1	-139*
O=c1c(-c2ccccc2)n[nH]c2ccccc12	-87*
O=C(Nc1ncc(Cc2ccc(SC(F)F)cc2)s1)c1ccccc1	68
C/C(=N\NC(=O)c1ccc(Cl)c(Cl)c1)c1ccc(Br)s1	91
O=C(Nc1cnc2ccccn2c1=O)c1ccc(F)cc1	-92*
N#C/C(=C/c1cccs1)c1nc2ccccc2[nH]1	-201*
CCC(=O)Nc1nnc(-c2cccs2)s1	-68*
CCCN1CCC(=O)N([C@H](CSc2ccc(C)cc2)c2ccccc2)CC1	-181*
COc1ccc(/C=N/N2CCN(c3ccccc3OC)CC2)cc1Br	-101*
Oc1ccc(Br)cc1/C=N/n1cnc2ccccc21	-262*
COc1ccc(OCCSc2nnc3sc4ccccc4n23)cc1	-131*
O=C(O)c1ccccc1NN=C1CCCCC1	-192*
Cc1cccc(C(=O)NNC(=O)c2ccc(Cl)cc2)c1O	-141*
CSc1cccc(NC(=O)N2CCCC(CNS(=O)(=O)Cc3ccccc3)C2)c1 (stereo not drawn)	-98*
SMILES	aSyn 5UTR act
O=C1CCC(C(=O)N2CCCCO2)CN1CCc1ccccc1 (stereo not drawn)	-89*
O=c1cc2oc3cc(O)c(O)cc3c(-c3ccccc3[N+](=O)[O-])c-2cc1O	71
CCOc1ccc(C(=O)Nc2nnc(S(=O)(=O)N(C)Cc3ccco3)s2)cc1	-139*
Cc1nc(NC(=S)Nc2ccccc2)sc1C	-166*
Cc1ccc(NC(=O)c2cc(-c3ccccc3)nn2-c2ccccc2)cc1	-98*
O=C(Oc1c(CN2CCOCC2)cc(Cl)c2cccnc12)c1ccc(F)cc1	65
C/C(N)=C(/C#N)C(=O)CSc1nnnn1-c1ccc(C)cc1	-90*
CCCCOc1ccc(CSc2nncn2N)cc1	-86*
CC(C)Oc1cccc(C(=O)NC2=NCCS2)c1	-96*
COc1ccc(NC(=O)c2ccccc2F)cc1Cl	-156*
O=C(Nc1cc(Br)ccc1O)c1cc(-c2ccco2)on1	-134*
COc1ccc(NC(=O)Nc2ccc(C(C)C)cc2)cc1	-75*
O=C(Nc1ccc(F)c(F)c1)c1ccc2c(c1)OCO2	-156*
COc1ccccc1C(=O)NNC(=O)c1cccc(Cl)c1	-66*
C=CCn1c(-c2ccc(OC)cc2)nc2ccccc21	-73*
CC1CCN(C(=O)c2ccc3ccccc3c2)CC1	-152*
Cc1cccc(NC(=S)NC(=O)c2oc3ccccc3c2C)n1	-144*
Cc1ccc(C(=O)Nc2cccc(Oc3ccccc3)c2)o1	-126*
Oc1ccccc1/C=N/N1CCN(c2ccccn2)CC1	-115*
Cc1[nH]c2ccccc2c(=O)c1CN(C)Cc1ccccc1	-89*
COc1ccc(COc2ccc3ccc(=O)oc3c2)cc1	-232*
CCOC(=O)c1csc(NC(=O)C2CCCCC2)n1	-103*
O=C(Nc1ccc2nc(-c3ccc(Br)o3)[nH]c2c1)c1ccco1	-106*
COC(=O)Nc1ccc(S(=O)(=O)N2CCCc3ccccc32)cc1	84
Clc1ccccc1/C=C/c1nc(-c2cccnc2)no1	-195*
SMILES	aSyn 5UTR act
Clc1ccc(-c2nnc(SCc3ccon3)o2)c(Cl)c1	-69*
COc1cccc(C(=O)Nc2cccc(C(C)=O)c2)c1	-114*
COc1ccc(-c2cc(C(=O)Nc3cc(Br)ccc3O)no2)cc1	-107*
Fc1cccc(/C=N/Nc2nccnc2Cl)c1	-106*
CC1CC(=O)c2cnc(Nc3ccccc3)nc2C1 (stereo not drawn)	-134*
Fc1ccccc1NC(=S)Nc1ccc(Br)cc1	-74*
Cc1nc(-c2ccccc2)sc1-c1ccnn1C	-111*
CC(NC(=O)Cn1ncc(Cl)c(Cl)c1=O)C12CC3CC(CC(C3)C1)C2 (stereo not drawn)	88
CC(=O)Nc1ccc(/C=N/N2CCCCC2)cc1	-96*
COc1cc(/C=C2\C(=N)N3N=CSC3=NC2=O)ccc1OS(=O)(=O)c1ccccc1[N+](=O)[O-]	-75*
CN=C1S/C(=C\c2ccc(O)c(OC)c2)C(=O)N1C	-110*

Assay outcomes (PubChem BioAssay)
